KCNQ2 block = KCNQ2 (rat) channel inhibition; O88943; 310,000 tested, 1.1% active; CHO-K1 KCNQ2, FluxOR thallium flux, 20 min; active compounds read low; B-score at 10 µM;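 active = fluorescence ratio B-score at most minus 3 library SDs, with starting brightness B-score within 2 library SDs, cut at about -5.5 in these data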
Target sequence (O88943 whole entry, looked up): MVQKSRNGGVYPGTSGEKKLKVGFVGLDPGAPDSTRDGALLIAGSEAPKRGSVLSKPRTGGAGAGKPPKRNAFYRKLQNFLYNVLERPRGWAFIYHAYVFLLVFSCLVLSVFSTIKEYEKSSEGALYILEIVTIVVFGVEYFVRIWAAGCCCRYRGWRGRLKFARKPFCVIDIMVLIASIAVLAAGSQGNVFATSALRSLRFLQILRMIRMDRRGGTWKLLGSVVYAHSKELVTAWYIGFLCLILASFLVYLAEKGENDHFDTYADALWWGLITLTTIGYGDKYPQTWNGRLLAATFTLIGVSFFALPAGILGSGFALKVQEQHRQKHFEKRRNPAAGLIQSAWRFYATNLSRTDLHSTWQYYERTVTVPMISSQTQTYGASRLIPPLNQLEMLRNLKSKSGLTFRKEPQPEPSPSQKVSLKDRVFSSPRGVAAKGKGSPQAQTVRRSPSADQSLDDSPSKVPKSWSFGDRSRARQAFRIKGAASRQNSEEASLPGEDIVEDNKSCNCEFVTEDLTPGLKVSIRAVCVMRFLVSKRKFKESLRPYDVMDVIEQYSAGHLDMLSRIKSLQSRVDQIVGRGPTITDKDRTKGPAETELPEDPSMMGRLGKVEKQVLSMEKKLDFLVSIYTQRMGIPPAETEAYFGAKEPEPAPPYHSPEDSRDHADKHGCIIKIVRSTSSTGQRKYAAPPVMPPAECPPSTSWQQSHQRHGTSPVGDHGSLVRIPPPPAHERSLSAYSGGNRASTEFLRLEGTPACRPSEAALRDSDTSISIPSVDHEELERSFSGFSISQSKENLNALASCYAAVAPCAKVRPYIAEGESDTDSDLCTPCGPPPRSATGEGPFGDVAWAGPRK
KCNQ2 pot = potentiators of rat KCNQ2 potassium channel. O88943. CHO-K1 KCNQ2, FluxOR thallium flux fluorescence; active compounds read high. B-score at 10 µM. 310,000 tested, 0.54% active. AID 2239;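 active = fluorescence ratio B-score at least 3 SD of library B-scores, with initial fluorescence B-score within 3 of them, cut at about 5.3 in these data; same plate scores as AID 2156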;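 note: B-score of peak minus minimum over baseline fluorescence ratio after K+ and Tl+ stimulus; positive B-score means potentiation of KCNQ2 with more thallium influx and brighter signal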
Numbers without * were called inactive; i = inactive; / = not tested or not shown. An excerpt weighted towards active compounds, which were near 1.6% of everything screened.

SMILES	KCNQ2 block	KCNQ2 pot
O=C(NNC(=O)c1ccccc1O)c1ccc(S(=O)(=O)Nc2ccccc2)cc1	i	0.17
O=C(Cc1cccs1)NCCSc1c(-c2ccc(Cl)cc2)[nH]c2ccccc12	-7.07*	-7.07
Cc1ccc(Cc2cnc(N3C(=N)SC(C)C3=O)s2)cc1 (stereo unspecified)	i	0.46
COc1cc2c(cc1OC)C(C(=O)Nc1ccc(F)c(Cl)c1)CC(=O)N2 (stereo unspecified)	i	/
O=S(=O)(Nc1nc2ccccc2nc1Cl)c1cccc(C(F)(F)F)c1	i	0.04
COc1ccc(CCC(C)NCc2ccccc2OC)cc1 (stereo unspecified)	i	1.04
COc1ccccc1N1CCN(/N=C/c2cccc(OC)c2OC)CC1	-7.28*	-7.28
Cc1ccc(S(=O)(=O)N2c3ccccc3OCC2C(C)(C)C)cc1 (stereo unspecified)	i	/
COc1ccccc1CNC(=O)c1ccc2nc(N3CCOCC3)sc2c1	i	/
Cc1cccc(NCc2cccc3ccccc23)n1	-5.9*	-5.9
CC(C)C(C)NC(=O)COC(=O)c1cccc(C(=O)OCC(=O)NC(C)C(C)C)n1 (stereo unspecified)	i	1.84
CN(CC(=O)Nc1ccccc1-c1ccccc1)Cc1ccccc1Cl	-6.28*	-6.28
Cc1cc(NC(=O)CSCC(=O)OC(C)C(=O)N(C)Cc2ccccc2)no1 (stereo unspecified)	i	1.34
Cc1ccc(C)c(NC(=O)c2ccccc2C(=O)c2ccccc2)c1	-6.01*	-6.01
CCCC1c2ccc(C)n2CCN1C(=O)Nc1ccccc1Cl (stereo unspecified)	-7.17*	-7.17
Cc1cc(=S)nc(-c2ccccn2)[nH]1	i	2.42
Cc1cc2ccccn2c1C(=S)NC(=O)c1ccccc1	i	18.6*
COc1ccc(CN(C(=O)CSc2nnc(-c3c[nH]c4ccccc34)o2)c2ccc(F)cc2)cc1OC	-6.97*	-6.97
CCS(=O)(=O)c1nn2c(N)c(/C=C3/C=CC(=O)C(OC)=C3)c(=O)nc2s1	i	/
O=C1c2ccccc2C(=O)N1CC1c2ccccc2CCN1C(=O)C1CCCCC1 (stereo unspecified)	-6.91*	-6.91
CCOc1ccc(CNC(=O)c2ccc3c(c2)N(CC)CCS3)cc1	i	/
O=C(N/N=C/c1cccs1)c1cnccn1	i	/
Cc1oc2cc3oc(=O)c(CCC(=O)NCCN4CCOCC4)c(C)c3cc2c1C	i	0.47
CCOc1ccccc1N1CCN(CC(O)COC2CCCc3ccccc32)CC1 (stereo unspecified)	i	/
CCC(=O)N1CCN(c2nc3ccc(Br)cc3s2)CC1	i	0.41
SMILES	KCNQ2 block	KCNQ2 pot
COc1cc2c(cc1OC)C(Nc1ccccc1)=NC(C)(C)C2	i	/
CCC(C)n1c(/C=C/c2ccccc2)nc2ccccc21 (stereo unspecified)	-5.68*	-5.68
Nc1nc(SCC(=O)Nc2cccc(Oc3ccccc3)c2)n[nH]1	i	6.44*
COc1ccc(CN(C)C(c2ccccc2)c2nnnn2-c2ccccc2C)c(OC)c1C (stereo unspecified)	-6.04*	-6.04
O=C(Cc1ccccc1)Nc1nccs1	i	0.41
CCCCc1ccc(NC(=O)CSc2nc(=O)n(CCCN3CCOCC3)c3c2CCC3)cc1	i	/
CC1(c2ccc3ccccc3c2)NC(=O)N(CC(=O)N2CCN(c3ccccc3O)CC2)C1=O (stereo unspecified)	i	0.1
Cc1ccc(NCCCCO)cc1C	i	0.16
CC1C/C(=N/Nc2nc3ccccc3[nH]2)CC(C)(C)C1 (stereo unspecified)	i	1.05
O=c1c2ccccc2c(-c2ccccc2)nn1Cc1c(Cl)cccc1Cl	-5.82*	-5.82
O=S(=O)(c1ccc(F)cc1)N1CCCN(c2nccc(C(F)(F)F)n2)CC1	i	0.65
O=C(Nc1cccc(OCC(=O)N2CCOCC2)c1)c1cccc([N+](=O)[O-])c1	i	1.22
CCNCCC(CCC(C)C)c1ccc2c(c1)OCO2 (stereo unspecified)	i	0.75
Cn1ncc(N=Cc2ccc([N+](=O)[O-])cc2)c1C(=O)Nc1ccccc1	i	/
O=C(COc1ccccc1Cl)Nc1ccc(S(=O)(=O)N2CCOCC2)cc1	i	/
Cc1ccc(CNC(=O)C2CC(=O)N(c3ccc(OCC(=O)N4CCCC4)cc3)C2)cc1 (stereo unspecified)	i	/
C=CCN1C(=O)C(CC(=O)Nc2ccc(OCCC)cc2)N(CCCN2CCN(Cc3ccccc3)CC2)C1=S (stereo unspecified)	-6.77*	-6.77
CC(=O)c1cnc2c(-c3ccccc3)c(C)nn2c1C	i	/
Cc1ccc(C(=O)C(C)OC(=O)Cc2c[nH]c3ccccc23)cc1 (stereo unspecified)	i	/
CCOC(=O)Cn1nc(-c2ccccc2)c2ccccc2c1=O	i	0.13
